An excerpt weighted towards active compounds, which were near 1.4% of everything screened.
AMA1 RON2 block: disrupts binding of P. falciparum AMA1 to RON2 | 360,000 tested, 0.2% active | Potency, µM (highest dose often 58.2 µM), hits mostly inhibitors | AlphaScreen AMA1-biotinylated RON2 peptide binding | AID 720542; also: nearly all actives have a fitted effect of over 45% in size
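AMA1 (3D7) with his tag at 25 nM final met compounds first, then biotinylated RON2 peptide at 25 nM; detection used donor plus acceptor beads, 10 µg/mL apiece, read by AlphaScreen after 30 min at room temperature.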
VACV Venus inh: inhibitors of vaccinia virus (Venus reporter); AID 720580; Vaccinia virus Venus reporter expression, fluorescence; 330,000 tested, 0.46% active; Potency, µM (titrated, usually from 36.5 µM), usual class: inhibitors; calls by dose curve; tested in A549 cells; also: nearly all actives have a fitted effect of over 30% in size
AmpC no deterg: blocks E. coli AmpC beta-lactamase in detergent-free assay; AID 485341; AmpC nitrocefin hydrolysis, absorbance 480 nm, 0.0001% Triton; Potency, µM (series often up to 57.1 µM), usual class: inhibitors; P00811; 330,000 tested, 0.52% active; also: nearly all actives have a fitted effect of over 20% in size
Target sequence (P00811 whole entry, looked up): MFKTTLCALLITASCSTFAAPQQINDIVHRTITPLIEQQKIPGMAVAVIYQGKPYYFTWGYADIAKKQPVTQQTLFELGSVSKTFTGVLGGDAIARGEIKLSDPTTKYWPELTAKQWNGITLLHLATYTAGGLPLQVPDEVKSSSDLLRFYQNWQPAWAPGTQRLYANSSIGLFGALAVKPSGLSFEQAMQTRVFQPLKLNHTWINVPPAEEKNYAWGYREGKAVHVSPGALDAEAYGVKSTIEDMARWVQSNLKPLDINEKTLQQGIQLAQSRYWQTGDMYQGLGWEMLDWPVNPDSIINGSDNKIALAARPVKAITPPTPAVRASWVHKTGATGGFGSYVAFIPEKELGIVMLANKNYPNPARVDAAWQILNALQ
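20 mM phosphate pH 7.0 + 0.01% (detergent screen) or 0.0001% Triton X-100; 5.3 nM AmpC reagent; cpd preinc 15 min RT; nitrocefin (800 uM stock) to start; A480 q20 s × 4 min; Activity was normalised to no-enzyme and no-compound control wells.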
AmpC inh detg: inhibitors of E. coli AmpC beta-lactamase with detergent; P00811; AmpC hydrolysis of nitrocefin, absorbance 480 nm, 0.01% Triton; Potency, µM (top dose mostly 114 µM), hits mostly inhibitors; 370,000 tested, 0.041% active; also: nearly all actives have a fitted effect of over 25% in size
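AmpC (5.3 nM in the dispensed reagent) in 20 mM phosphate pH 7.0 with 0.01% (detergent screen) or 0.0001% Triton X-100 was preincubated with compounds for 15 min at room temperature. Nitrocefin was then added from an 800 uM solution, and hydrolysis was followed at 480 nm.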
SARS PLP yeast: SARS-CoV PLP inhibition in yeast | S. cerevisiae expressing SARS-CoV PLpro, growth rescue | Potency, µM (highest dose often 32.9 µM), hits mostly activators | 330,000 tested, 0.19% active | AID 485353; calls by dose curve; also: nearly all actives have a fitted effect of over 55% in size
Vaccinia mCherry: inhibitors of vaccinia virus infection (mCherry reporter signal); Vaccinia virus mCherry reporter infection, fluorescence; Potency, µM (top dose mostly 36.5 µM), actives largely listed as inhibitors; 310,000 tested, 0.63% active; calls by dose curve; tested in A549 cells; also: nearly all actives have a fitted effect of over 35% in size
Hits are given with their value; i = inactive; ? = inconclusive; nt = no result given; ! = not active in a repeat; [ ] = dose if it differs, or a comment. Unless noted, calls follow the shape of the dose curve; as a rule, active = well fitted curve in the direction sought with a large enough effect; inconclusive = small, poorly fitted or top-dose-only effect, or another doubt; inactive = no such curve, though single readings can be large; an effect the other way counts as inactive or inconclusive.

SMILES	AMA1 RON2 block	VACV Venus inh	AmpC no deterg	AmpC inh detg	SARS PLP yeast	Vaccinia mCherry
CC1Cc2ccccc2N1S(=O)(=O)c1cccc(C(=O)N2CCN(c3ncccn3)CC2)c1 (stereo not drawn)	i	i	i	i	i	1.6µM
COC(=O)c1ccc(COC(=O)c2ccc(CS(=O)(=O)c3ccc(C)cc3)cc2)cc1	i	i	i	i	i	i
COc1ccc([N+](=O)[O-])cc1Nc1c2ccccc2nc2ccccc12	i	nt	i	i	i	nt
O=C(NCc1cccnc1)c1cccc(C(F)(F)F)c1	i	i	0.32µM	i	i	i
CCOC(=O)c1cnn(-c2ccc(OC)cc2)c1C1CCN(C(=O)OC(C)(C)C)CC1	nt	i	nt	i	nt	i
CCC(=O)N1CCN(c2ccc(NC(=O)c3ccc([N+](=O)[O-])o3)cc2Cl)CC1	i	11µM	i	i	i	13µM
Cc1cc(C)n(Cc2cccc(C(=O)NCC3Cc4cccc(-c5ncccn5)c4O3)c2)n1 (stereo not drawn)	nt	i	nt	nt	nt	i
Cc1ccc(NC(=O)NC(=S)NC(=O)c2ccccc2)cc1	i	7.1µM	i	i	i	?
Cc1cccc(/C=C(\c2nc3ccccc3[nH]2)S(=O)(=O)c2ccccc2)c1	i	?	i	i	i	?
O=C(Nc1ccc(Cc2ccncc2)cc1)c1ccc([N+](=O)[O-])o1	i	?	i	i	i	10µM
Cc1ccc(S(=O)(=O)NCCSc2nnnn2-c2ccc(C(N)=O)cc2)cc1	i	i	10µM	?	i	i
O=C(/C=C/c1cn(-c2ccccc2)nc1-c1ccccc1)Nc1ccc(C(=O)O)cc1	i	i	i	i	i	i
O=[N+]([O-])c1cc(S(=O)(=O)N2CCCCCC2)ccc1F	i	14.1µM	i	i	i	?
CSc1nnc(CNC(=O)c2c(-c3ccccc3)noc2C)n1-c1ccc(F)cc1	nt	i	nt	nt	nt	i
Nc1nc(=S)[nH]c2n[nH]nc12	nt	i	nt	nt	nt	i
O=[N+]([O-])c1ccccc1C=NN1CCCCCC1	18µM	i	nt	nt	nt	i
O=C(Nc1cc(-c2ccc(F)c(F)c2)no1)c1ccccc1F	nt	i	nt	i	nt	i
COc1cc(NS(C)(=O)=O)ccc1Nc1c2ccccc2nc2ccccc12	i	?	i	i	nt	0.5µM
O=C(c1ccc(Br)o1)N1CCN(c2ccc3nnc(-c4ccc(F)cc4)n3n2)CC1	i	i	0.56µM	?	i	i
O=C(Nc1ccc(Cl)cc1)N1CCN(c2ccc3nnc(-c4ccc(F)cc4)n3n2)CC1	i	11µM	i	i	i	?
CC(C)(O)C#Cc1ccc(CN2CCc3nnc(CNC(=O)c4cccc(F)c4)n3CC2)cc1	nt	i	nt	nt	nt	i
COc1ccccc1NC(=O)Cn1ncc2c1-c1ccccc1OC2	i	i	6.3µM	i	i	i
O=C1[C@H](Cc2ccccc2)NC/C=C\C[C@H](c2ccco2)N1Cc1ccccc1	nt	i	nt	nt	nt	i
CC(C)(C)c1ccc(/C=N/Nc2nncn2N)cc1	i	?	i	?	i	?
CC(=O)Nc1cccc(C(=O)/C=C/c2ccc(Br)cc2)c1	i	11µM	i	i	i	22µM
SMILES	AMA1 RON2 block	VACV Venus inh	AmpC no deterg	AmpC inh detg	SARS PLP yeast	Vaccinia mCherry
Cc1ccc2cccc(O)c2n1	nt	i	nt	nt	nt	i
COc1ccc(CCNC(=O)c2cc3sc(Cl)cc3n2C)cc1OC	i	i	50.1µM	?	i	i
CC(=O)N/C(=C/c1ccccc1)c1sc2ccccc2[n+]1CCCCI	nt	i	nt	nt	nt	i
O=C(Nc1cc(-c2ccccc2)[nH]n1)c1ccc(Cl)cc1	i	nt	7.1µM!	i	i	nt
C=C1C(=O)[C@]23C[C@H]1CCC2[C@]1(C)CCC[C@@](C)(C(=O)O)C1C[C@@H]3O (stereo partly drawn)	i	3.5µM	nt	nt	nt	6.3µM
O=C1/C(=C/c2cccs2)CCC/C1=C\c1cccs1	11.2µM	i	i	i	i	i
CCC(C)Sc1ccc(-c2nc3cnccn3c2NC2CCCCC2)cc1 (stereo not drawn)	i	?	i	i	i	i
O=c1[nH]/c(=C/c2ccc3c(c2)OCO3)c(=O)[nH]/c1=C\c1ccc2c(c1)OCO2	nt	i	nt	nt	nt	i
CCN(CC)CC1CN(N=Cc2ccc([N+](=O)[O-])o2)C(=O)O1 (stereo not drawn)	i	16µM	nt	nt	nt	?
Oc1ccc(C[C@@H]2CNCCN2CCc2cc(C(F)(F)F)cc(C(F)(F)F)c2)cc1	i	10µM	i	i	i	14µM
O=C(Nc1cccc(NC(=O)c2cccs2)c1)c1ccc([N+](=O)[O-])o1	i	?	i	i	i	?
CC(C)(C)N(NC(=O)Nc1ccc(Cl)c(Cl)c1)C(=O)c1ccccc1	i	13µM	i	i	i	i[1.46 µM]
CC(C)=CCC/C(C)=C/CNC(=O)CC1C[C@H](C(=O)N2CCOCC2)[C@@]2(C)c3[nH]c4ccccc4c3CCN2C1=O (stereo partly drawn)	i	?	i	nt	i	?
CCOC(=O)c1ccc(N=c2sc(C(=O)OC)cc(=O)n2-c2ccc(C(=O)OCC)cc2)cc1	i	i	?	i	i	i
O=C(Nc1ccc(S(=O)(=O)N2CCOCC2)cc1)c1ccc([N+](=O)[O-])o1	i	18µM	i	i	i	?
COc1ccc(C(=O)C(CN2CCCC2)c2ccccc2)cc1 (stereo not drawn)	i	?	i	i	i	11µM
COc1cccc(OCc2cc(/C=N/Nc3ccc(C(=O)O)cc3)ccc2OC)c1	i	i[7.34 µM]	18µM	i	i	?
CCN(Cc1cccc(S(=O)(=O)O)c1)c1ccc(C(=C2C=CC(=[N+](CC)Cc3cccc(S(=O)(=O)O)c3)C=C2)c2ccc(O)cc2S(=O)(=O)O)cc1	nt	i	nt	nt	nt	10µM
Cc1ccnc2c1ccc1cccnc12	?	?	i	i	i	4.47µM
CCOC(=O)N1CCN(C(=O)c2cc3sccc3n2C)CC1	i	nt	i	i	i	nt
COc1cc(C2CC(=O)Oc3c(C(CCN4CCN(c5ccccc5)CC4)c4ccc(N(C)C)cc4)c(OC)cc(OC)c32)cc(OC)c1OC (stereo not drawn)	14µM	i	i	i	i	i
Cc1ccc2nc(-c3ccc(C)c(NC(=O)COc4ccccc4Cl)c3)oc2c1	nt	i	nt	nt	nt	i
Cc1[nH]ccc(=O)c1OCc1ccccc1	i	i	?	i	i	i
O=[N+]([O-])c1ccccc1/C=N/N1CCN(Cc2ccccc2)CC1	28µM	i	i	i	i	i
O=c1c2ccccc2nc(/C=C/c2cc(Br)ccc2O)n1CCCO	i	?	i	i	i	11µM
CNC[C@@H](CC1CCCCC1)NC[C@H](CC(C)C)NCCc1cccc(C(F)(F)F)c1	i	?	i	i	i	14µM
Cc1ccc(Cl)cc1NC(=O)Nc1cccs1	i	i	14µM	i	i	?
CC1=C(O)C(=O)C=C2C1=CC=C1C2(C)CCC2(C)C3CC(C)(C(=O)O)CCC3(C)CCC12C (stereo not drawn)	?	10µM	nt	nt	nt	22µM
Cc1ccc2nc(NC(=O)CSc3cc(C)[nH]c(=O)n3)sc2c1	nt	i	nt	i	nt	i
CCc1cc2c(=O)[nH]c(N3CCCC3)nc2s1	i	i	i	i	i	i
